Among the data in PubChem BioAssay AID1159580 (chemical genetic matrix, 2015) are normalized growth values, retold here.

This assay can be described thus: chemical genetic growth profiling, strain panel (AID 1159580).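 Further: tested at 20 µM; growth read once vehicle control cultures reached saturation at 30 °C; 1 = growth at the plate median or of vehicle wells.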 The note with it: S. cerevisiae deletion strains, growth OD.

Structures are written as SMILES. In all, about 5,500 compounds went through this assay and about 2,000 (36%) were called active. Roughly 18% stayed inconclusive and do not appear here. Some of the results follow. Values without a mark were called inactive. No stated cut-off is given here; in the data, active means normalized growth mostly below about 0.91 (no sharp cut-off); inconclusive means no clear call, values can overlap the other calls; inactive means mostly above about 0.92.

Turning to `CC(N)(C(=O)O)c1ccc(C(=O)O)cc1` (stereo not drawn), the normalized growth runs as follows: (locus YAL013W, strain DEP1, stronger effect = lower value) 1.01; (locus YAL040C, strain CLN3, stronger effect = lower value) 1.12 [resistant] (active); (locus YCL061C, strain MRC1 (second series), stronger effect = lower value) 1.01; (locus YDR150W, strain NUM1, stronger effect = lower value) 0.998; (locus YDR363W, strain ESC2, stronger effect = lower value) 1.03; (locus YER002W, strain NOP16, stronger effect = lower value) 0.995. Besides, the normalized growth reads like this: (locus YGR229C, strain SMI1, stronger effect = lower value) 1.01; (locus YMR263W, strain SAP30, stronger effect = lower value) 0.996; (locus YMR307W, strain GAS1, stronger effect = lower value) 1; (locus YNL175C, strain NOP13, stronger effect = lower value) 1; (locus YNL197C, strain WHI3, stronger effect = lower value) 1.02; (locus YNL224C, strain SQS1, stronger effect = lower value) 1. For the same compound, the normalized growth (locus YOR083W, strain WHI5 (second series), stronger effect = lower value) was 1.02.
